This is part of a sample that, as a whole, favours compounds with a hit. Of some 79,000 tested, about 15% had one in any assay. The source made the active and inactive calls. Rule as the data show it: active = growth inhibition above about 70%; inactive = the rest.
Legend:
[1] = NCI Yeast Anticancer Drug Screen. Data for the wt1 strain (AID 149);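 also: 0% = growth of vehicle-treated wt1 cultures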; settings: S. cerevisiae wt1 strain (SPY 50644) growth inhibition, active compounds read high
How it was run: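 wt1 strain grown with compound or vehicle; inhibition taken from the growth difference.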

[2] = NCI Yeast Anticancer Drug Screen. Data for the rad50EPP+ strain (AID 151);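 also: 0% = growth of vehicle-treated control cultures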; settings: S. cerevisiae rad50 mutant strain, active compounds read high
How it was run: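 Measured: growth inhibition of rad50EPP+ yeast. Reference: vehicle-treated controls. Screen uses strains with defined genetic alterations in DNA damage repair or cell cycle control.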

[3] = NCI Yeast Anticancer Drug Screen. Data for the mgt1 strain (AID 153); settings: S. cerevisiae mgt1 mutant growth inhibition, active compounds read high
How it was run: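 Compounds were applied to mgt1 mutant yeast, and growth was then compared against vehicle-treated control cultures to give percent inhibition.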

[4] = NCI Yeast Anticancer Drug Screen. Data for the rad50 strain (AID 155);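 also: 0% = growth of vehicle-only cultures of the same strain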; settings: S. cerevisiae rad50 strain growth inhibition, active compounds read high
How it was run: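 DNA repair mutant yeast, compound exposure, growth read-out; inhibition is taken relative to vehicle.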

[5] = NCI Yeast Anticancer Drug Screen. Data for the mec2-1 strain (AID 157); settings: S. cerevisiae mec2-1 strain, active compounds read high
How it was run: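 Compounds were applied to mec2-1 yeast cells. Their growth was then compared with that of vehicle-treated cultures to give growth inhibition.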

[6] = NCI Yeast Anticancer Drug Screen. Data for the rad14 strain (AID 159);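 also: 0% = growth of vehicle-treated control cultures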; settings: S. cerevisiae rad14 strain growth inhibition, active compounds read high
How it was run: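 DNA repair-defective yeast, compound-exposed; % growth inhibition derived by comparison with vehicle-treated controls.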

[7] = NCI Yeast Anticancer Drug Screen. Data for the sgs1 mgt1 strain (AID 161);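 also: 0% = growth of cultures given vehicle only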; settings: S. cerevisiae sgs1 mgt1 strain, active compounds read high
How it was run: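 This yeast growth screen uses a strain with defined DNA-repair lesions; compound-treated growth is compared with vehicle-treated growth.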

[8] = NCI Yeast Anticancer Drug Screen. Data for the CLN2oe strain (AID 163);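 also: 0% = growth of vehicle-only control cultures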; settings: S. cerevisiae CLN2oe strain, active compounds read high
How it was run: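 Cells of an engineered yeast line with disturbed cell-cycle regulation are treated with compound. Inhibition of growth is then calculated relative to the vehicle-treated reference.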

[9] = NCI Yeast Anticancer Drug Screen. Data for the cln2 rad14 strain (AID 165);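 also: 0% = growth equal to vehicle treated cultures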; settings: S. cerevisiae cln2 rad14 strain, active compounds read high
How it was run: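 Strain: cln2 rad14 yeast, altered in cell cycle control and DNA damage repair. Read-out: growth inhibition vs vehicle.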

[10] = NCI Yeast Anticancer Drug Screen. Data for the bub3 strain (AID 167); settings: S. cerevisiae bub3 mutant strain, active compounds read high
How it was run: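 In this screen, a yeast mutant lacking normal mitotic checkpoint function is challenged with compound. Relative growth versus vehicle gives the inhibition value.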

[11] = NCI Yeast Anticancer Drug Screen. Data for the wt2 strain (AID 169);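 also: 0% = growth of vehicle-treated yeast cultures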; settings: S. cerevisiae wt2 strain growth inhibition, active compounds read high
How it was run: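 Growth of compound-treated yeast is measured and expressed as inhibition relative to vehicle-only controls.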

[12] = NCI Yeast Anticancer Drug Screen. Data for the mlh1 strain (AID 171);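 also: 0% = growth of vehicle-treated control cultures of the same strain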; settings: S. cerevisiae mlh1 strain growth inhibition, active compounds read high
How it was run: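 Test agents were incubated with yeast bearing a defined DNA damage repair or cell cycle control alteration; values are growth inhibition normalised to vehicle-treated cultures.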

[13] = NCI Yeast Anticancer Drug Screen. Data for the sgs1 strain (AID 173);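 also: 0% = growth of vehicle-only control cultures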; settings: S. cerevisiae sgs1 mutant, active compounds read high
How it was run: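 Strain with an altered DNA repair or cell cycle pathway exposed to compound. Growth then measured. Value = inhibition versus vehicle control.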

[14] = NCI Yeast Anticancer Drug Screen. Data for the mlh1 rad18 strain (AID 175); settings: S. cerevisiae mlh1 rad18 strain growth inhibition, active compounds read high
How it was run: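 A repair-deficient yeast strain is exposed to test compound, and growth is scored relative to vehicle-treated controls.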

[15] = NCI Yeast Anticancer Drug Screen. Data for the rad18 strain (AID 177); settings: S. cerevisiae rad18 mutant growth inhibition, active compounds read high
How it was run: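 DNA-repair-defective yeast; compound treatment; growth inhibition scored against vehicle.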

[16] = at 5.0 µM (retest, dose inferred, filed as 0.5)
[17] = at 50.0 µM (retest, dose inferred, filed as 5.0)

Measured: growth inhibition

COc1c(O)c(C=O)c(Br)c(C=O)c1O
inactive: [1]; at 1.2 µM 0% | [1]; at 3.7 µM 5% | [1]; at 11.0 µM 4% | [1]; at 33.0 µM 17% | [1]; at 100.0 µM 68% | [2]; at 1.2 µM 24% | [2]; at 3.7 µM 43% | [3]; at 1.2 µM -2% | [3]; at 3.7 µM 0% | [3]; at 11.0 µM 8% | [3]; at 33.0 µM 30% | [4]; at 1.2 µM 4% | [4]; at 3.7 µM 7% | [4]; [16] 16% | [4]; at 11.0 µM 15% | [4]; at 33.0 µM 47% | [5]; at 1.2 µM 3% | [5]; at 3.7 µM 6% | [5]; [16] 16% | [5]; at 11.0 µM 14% | [5]; at 33.0 µM 47% | [6]; at 1.2 µM 1% | [6]; at 3.7 µM 4% | [6]; at 11.0 µM 11% | [6]; at 33.0 µM 42% | [7]; [16] 16% | [8]; at 1.2 µM 2% | [8]; at 3.7 µM 0% | [8]; at 11.0 µM 17% | [8]; at 33.0 µM 40% | [9]; [16] 12% | [9]; at 50.0 µM 66.5% | [10]; at 1.2 µM -4% | [10]; at 3.7 µM -1% | [10]; [16] -1% | [10]; at 11.0 µM 3% | [10]; at 33.0 µM 54% | [11]; at 1.2 µM -1% | [11]; at 3.7 µM 2% | [11]; at 11.0 µM 5% | [11]; at 33.0 µM 30% | [12]; at 1.2 µM 5% | [12]; at 3.7 µM 2% | [12]; at 11.0 µM 9% | [12]; at 33.0 µM 43% | [13]; at 1.2 µM -2% | [13]; at 3.7 µM 3% | [13]; at 11.0 µM 12% | [13]; at 33.0 µM 53% | [14]; [16] 7% | [15]; at 1.2 µM 0% | [15]; at 3.7 µM -1% | [15]; at 11.0 µM 5% | [15]; at 33.0 µM 24%
active: [2]; at 11.0 µM 75% | [2]; at 33.0 µM 95% | [2]; at 100.0 µM 99% | [3]; at 100.0 µM 82% | [4]; [17] 97% | [4]; at 50.0 µM 98.2% | [4]; at 100.0 µM 86% | [5]; [17] 98% | [5]; at 50.0 µM 82.1% | [5]; at 100.0 µM 95% | [6]; at 100.0 µM 83% | [7]; [17] 96% | [7]; at 50.0 µM 99% | [8]; at 100.0 µM 90% | [9]; [17] 95% | [10]; [17] 98% | [10]; at 50.0 µM 98.9% | [10]; at 100.0 µM 97% | [11]; at 100.0 µM 89% | [12]; at 100.0 µM 95% | [13]; at 100.0 µM 94% | [14]; [17] 98% | [14]; at 50.0 µM 99% | [15]; at 100.0 µM 90%

O=C1CC(=O)c2ccccc21
inactive: [1]; at 1.2 µM 0% | [1]; at 3.7 µM -1% | [1]; at 11.0 µM 0% | [1]; at 33.0 µM 5% | [1]; at 100.0 µM 17% | [2]; at 1.2 µM -3% | [2]; at 3.7 µM -1% | [2]; at 11.0 µM 6% | [2]; at 33.0 µM 18% | [2]; at 100.0 µM 55% | [3]; at 1.2 µM -1% | [3]; at 3.7 µM 0% | [3]; at 11.0 µM 1% | [3]; at 33.0 µM 3% | [4]; at 1.2 µM 4% | [4]; at 3.7 µM 3% | [4]; [16] 3% | [4]; at 11.0 µM -9% | [4]; at 33.0 µM 14% | [4]; [17] 69% | [4]; at 100.0 µM 46% | [5]; at 1.2 µM 1% | [5]; at 3.7 µM 2% | [5]; [16] 1% | [5]; at 11.0 µM 4% | [5]; at 33.0 µM 10% | [5]; [17] 53% | [5]; at 50.0 µM 46.3% | [5]; at 100.0 µM 40% | [6]; at 1.2 µM 0% | [6]; at 3.7 µM 3% | [6]; at 11.0 µM 5% | [6]; at 33.0 µM 12% | [6]; at 100.0 µM 56% | [7]; [16] 3% | [7]; [17] 12% | [7]; at 50.0 µM 59.7% | [8]; at 1.2 µM -9% | [8]; at 3.7 µM -1% | [8]; at 11.0 µM 3% | [8]; at 33.0 µM 1% | [8]; at 100.0 µM 48% | [9]; [16] 0% | [9]; [17] 57% | [10]; at 1.2 µM -2% | [10]; at 3.7 µM -1% | [10]; [16] -4% | [10]; at 11.0 µM 0% | [10]; at 33.0 µM 3% | [10]; [17] 6% | [10]; at 50.0 µM 67.9% | [10]; at 100.0 µM 35% | [11]; at 1.2 µM 0% | [11]; at 3.7 µM 8% | [11]; at 11.0 µM 1% | [11]; at 33.0 µM 5% | [11]; at 100.0 µM 37% | [12]; at 1.2 µM -1% | [12]; at 3.7 µM 0% | [12]; at 11.0 µM 2% | [12]; at 33.0 µM 4% | [12]; at 100.0 µM 65% | [13]; at 1.2 µM -1% | [13]; at 3.7 µM 2% | [13]; at 11.0 µM 6% | [13]; at 33.0 µM 18% | [13]; at 100.0 µM 57% | [14]; [16] 1% | [14]; [17] 12% | [15]; at 1.2 µM -1% | [15]; at 3.7 µM 2% | [15]; at 11.0 µM 7% | [15]; at 33.0 µM 23%
active: [3]; at 100.0 µM 72% | [4]; at 50.0 µM 87.4% | [9]; at 50.0 µM 70.5% | [14]; at 50.0 µM 70% | [15]; at 100.0 µM 74%
